IL1B secr inh: qHTS for Inhibitors of Inflammasome Signaling: IL-1-beta AlphaLISA Primary Screen; actives 4.7% (n = 360,000); activity change, % at 57.5 µM; AID 743279, 2014; THP-1 LPS/ATP IL-1B secretion, AlphaLISA, 16 h; stronger effect = lower value; in the data active means activity change below about -50%; inconclusive means mostly about -30% to -49%
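Secreted IL-1B measured by AlphaLISA bead assay after 16 h compound exposure of THP-1 cells; compounds (final up to 57.5 uM) added 1 h before LPS (250 ng/mL) and ATP (1.25 mM) stimulation; lower signal means less secretion.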
DT40 TDP1 CPT: qHTS for Inhibitors of human tyrosyl-DNA phosphodiesterase 1 (TDP1): qHTS in cells in presence of CPT | chicken DT40 Tdp1-/-;hTDP1 cells + 20 nM CPT, ATP luminescence, 48 h | Potency, µM (titrated, usually from 46.2 µM), without a hit: top-dose activity change, negative = growth inhibition, usual class: inhibitors | actives 12% (n = 420,000) | AID 686979, 2013; further: potency means the concentration at half of the fitted maximal effect; nearly all actives have a fitted effect of over 55% in size
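Chicken DT40 Tdp1-/- cells stably complemented with human TDP1 were seeded at 400 cells/well in medium containing 20 nM camptothecin, exposed to pin-transferred compounds, and grown at 37 °C for at least 48 hr. Viability was read as ATP luminescence.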
TDP1 cell noCPT: qHTS for Inhibitors of human tyrosyl-DNA phosphodiesterase 1 (TDP1): qHTS in cells in absence of CPT. actives 15% (n = 420,000). DT40 Tdp1-/- hTDP1 cells, no CPT, ATP luminescence, 48 h. Potency, µM (top dose mostly 46.2 µM), for the others: at the top dose activity change, negative = growth inhibition, actives largely listed as inhibitors; further: potency means the concentration at half of the fitted maximal effect; nearly all actives have a fitted effect of over 55% in size
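Growth of hTDP1-complemented DT40 Tdp1-knockout cells is measured by ATP luminescence after at least 48 hr compound exposure at 37 °C, with DMSO substituting for the 20 nM CPT used in the parallel screen.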
HT1080NT lethal: qHTS for induction of synthetic lethality in tumor cells producing 2HG: qHTS for the HT-1080-NT fibrosarcoma cell line. actives 1.6% (n = 360,000). Potency, µM (doses to about 46.1 µM), inactives show at the top dose activity, negative = less viability, actives largely listed as cytotoxic. HT-1080-NT fibrosarcoma viability, CellTiter-Glo ATP luminescence, 48 h;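 further: NT is the 2HG producing partner of a matched IDH1 knockdown line; potency means the concentration at half of the fitted maximal effect; 0% = DMSO-treated cells and -100% = media-only wells without cells; nearly all actives have a fitted effect of over 55% in size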
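Viability by CellTiter-Glo luminescence after 48 h compound exposure at 37C of HT-1080-NT cells (750/well, RPMI, 5% FBS). % activity scaled between DMSO wells and medium-only wells, then curve-fitted and categorized by curve class.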
HT1080 IDH1KD tx: qHTS for induction of synthetic lethality in tumor cells producing 2HG: qHTS for the HT-1080-IDH1KD cell line | HT-1080 IDH1 knockdown viability, ATP luminescence, 48 h | Potency, µM (highest dose often 46.1 µM), for inactives: at the top dose activity, negative = toxicity, actives largely listed as cytotoxic | actives 2% (n = 360,000) | AID 686971, 2013;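 further: potency means the concentration at half of the fitted maximal effect; 0% = DMSO wells and -100% = cell-free medium wells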
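Luminescent ATP read-out (CellTiter-Glo, 10 min at room temperature) after 48 h compound exposure at 37 °C gave viability of IDH1-knockdown HT-1080 cells. Activity was normalised to DMSO and cell-free wells, then fitted as concentration-response curves.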
Numbers without * were called inactive; u = inconclusive; x = no result given; [ ] = remark or other dose. In the library only some 19% were active in any assay of this set; here they are far more common. Unless noted, the call rests on the fitted dose curve; in most records, active means well fitted curve in the direction sought with a large enough effect; inconclusive means small, poorly fitted or top-dose-only effect, or another doubt; inactive means no such curve, though single readings can be large; an effect the other way counts as inactive or inconclusive. Unless noted, on the % scale 0 is the no-effect control and ±100 the full control effect.

SMILES | IL1B secr inh | DT40 TDP1 CPT | TDP1 cell noCPT | HT1080NT lethal | HT1080 IDH1KD tx
CCCCNC(=S)N/N=C/c1cccc(OCC)c1O | -3 | 1.2µM* | 2.1µM* | 29% | 9%
Cc1oc(-c2ccc3c(c2)OCCO3)cc1C(=O)NC(CCC(=O)O)C(=O)O (stereo not given) | -9 | 2% | -1% | 7% | 11%
CCn1cc(CN2CCCC(C(=O)Nc3ccc(-c4cscn4)cc3)C2)cn1 (stereo not given) | 6 | 13% | -3% | 0% | 3%
O=C1C(=O)N(C2CCN(C(=O)c3ccccc3F)CC2)CCN1Cc1ccc(F)cc1 | x | 10% | -1% | x | x
COc1ccc(NC(=O)c2ccco2)cc1NC(=O)c1cc2ccccc2o1 | 11 | 23µM* | 15µM* | 14% | 2%
COc1ccc(NC(=O)c2ccco2)cc1NC(=O)COc1ccc(Cl)cc1C | x | 10µM* | 9.2µM* | x | x
CCN1CCN(Cc2ccc(NC(=O)c3cc(NC(=O)c4cc(-c5ccc(OC)cc5)n[nH]4)cc(OC)c3)cc2C(F)(F)F)CC1 | 0 | u | 4.6µM* | u | u
CCCCCS(=O)(=O)c1oc(-c2cccs2)nc1S(=O)(=O)c1ccc(C)cc1 | x | 4.6µM* | 3.7µM* | x | x
Cc1ccc(NC(=O)c2csc(-c3ccccc3)c2C)cc1 | -23 | u | u | u | u
CCCCN(C)CCN1C(=O)C2C(C(=O)Nc3ccc(C)cc3)C3C=CC2(O3)C1C(=O)NC1CCCCC1 (stereo not given) | -54* | 0% | -22% | -4% | -4%
Cc1ccc(C(=O)N/N=C\c2cccnc2)s1 | -9 | 7% | 7% | 10% | 10%
CC(C)NC(=O)Nc1cccc2c1O[C@H](CN(C)S(=O)(=O)c1ccc(F)cc1)[C@@H](C)CN([C@H](C)CO)C2=O | -5 | 16µM* | -28% | 1% | 2%
COc1ccc(N(C)S(=O)(=O)c2cccc(C(=O)OCC(=O)N(C)c3ccccc3)c2)cc1 | -8 | u | 21µM* | 1% | -26%
COc1cc(OC)c(NC(=O)c2cnn(-c3ccccc3)c2-n2cccc2)cc1Cl | x | -3% | -22% | x | x
COCc1cc(C)nc(SCC(=O)Nc2ccccc2C)c1C#N | -2 | 7.3µM* | 5.8µM* | -4% | -12%
Cc1cccc(-n2cc(-c3ccccc3)c3c(=O)[nH]cnc32)c1 | -88* | 0% | -25% | -8% | -14%
COc1ccc(-c2nc(C#N)c(NCCc3ccccc3)o2)cc1 | -4 | 15µM* | 14µM* | -10% | 20%
Cc1ccc(-n2nc(C)c3c(C)c(CCC(=O)NCc4ccccc4)c(C)nc32)cc1 | 21 | u | u | -1% | 4%
Cc1onc(-c2c(Cl)cccc2Cl)c1C(=O)N1CCCc2ccccc21 | 7 | 21µM* | 21µM* | -26% | -23%
Cn1c(N)c(C(=O)CCl)c(=O)n(C)c1=O | u | 7.3µM* | u | 4% | 6%
COc1ccc(S(=O)(=O)Nc2cccc3c2O[C@H](CN(C)S(=O)(=O)c2cccs2)[C@@H](C)CN([C@H](C)CO)C3=O)cc1 | -11 | u | -11% | -3% | 0%
COc1ccc(C(=O)C(CN2CCCC2)c2ccccc2)cc1 (stereo not given) | -109* | 4µM* | 3.2µM* | 11µM* | 13µM*
Cc1ccc(OCCOC(=O)CCc2nc3ccccc3c(=O)[nH]2)cc1 | -3 | -4% | -9% | -2% | 9%
COc1ccc(NC(=O)CN(c2ccc([N+](=O)[O-])cc2)S(=O)(=O)c2ccccc2)c(OC)c1 | -1 | u | u | 2% | -15%
Cc1ccc(-n2nnnc2SCc2nnc(-c3ccccc3Br)o2)c(C)c1 | -17 | u | u | -26% | -6%
SMILES | IL1B secr inh | DT40 TDP1 CPT | TDP1 cell noCPT | HT1080NT lethal | HT1080 IDH1KD tx
O=C(Nc1ccccc1C(=O)N1CCCCC1)c1ccccc1C(F)(F)F | -12 | 5% | 8% | 6% | 7%
COc1cccc(Nc2c3c(nc4nncn24)CCC3)c1 | x | -21% | -28% | x | x
CC(C)CC(=O)Nc1ccc(S(=O)(=O)NCc2ccco2)cc1 | 56 | -15% | u | -9% | 0%
C/C(=N\NC(=O)C(N)=O)c1cccc(C(F)(F)F)c1 | 2 | 7% | -1% | 5% | 2%
O=S(=O)(c1cccc(S(=O)(=O)N2CCCC2)c1)N1CCCCC1 | 42 | 0% | 6% | 4% | 0%
CCN(Cc1ccccc1)C(=O)CCS(=O)(=O)c1ccc2c(c1)n(C)c(=O)c(=O)n2C | 1 | -24% | -12% | -12% | 0%
CCCCn1c2c(c(=N)c3c1CCC3)CCC2 | -3 | 6.5µM* | 4.6µM* | -17% | -18%
C[C@H]1CN([C@@H](C)CO)C(=O)CCCn2nncc2CO[C@H]1CN(C)C(=O)Nc1cccc2ccccc12 | -3 | -13% | 15% | 19% | 18%
Cc1cc(C)c2c(N)c(C(=O)Nc3ncc(C)s3)sc2n1 | -19 | 16µM* | 18µM* | u | u
CC(=O)Nc1ccc(-c2ccnc3c2CC(C)(C(=O)NCc2ccc(F)c(F)c2)O3)cc1 (stereo not given) | 46 | 5.8µM* | 3.3µM* | u | 15µM*
CSCCC(NS(=O)(=O)c1ccc(Cl)cc1)C(=O)OCC(=O)c1c(C)[nH]c2ccccc12 (stereo not given) | -86* | u | 15µM* | -13% | -25%
O=C(CSc1c2c(nc3cc(Cl)ccc13)CCCC2)N1CCN(c2ccccc2F)CC1 | x | 10µM* | 6.5µM* | x | x
Cn1nc(-c2ccc(Cl)cc2)c2cc(C(=O)N3CCN(c4ccccc4)CC3)sc21 | -9 | u | u | -4% | -1%
COC(=O)C1=CN(c2cccc(OCc3ccccc3)c2)C(N)=C(C#N)C1c1ccc(-c2ccccc2)cc1 (stereo not given) | -4 | -10% | -23% | 1% | 10%
COc1cc(CCCN2CCNC[C@@H]2Cc2ccccc2)cc(OC)c1OC | -21 | -10% | 6% | 4% | 3%
CCN(CC)C(=O)c1ccc(-c2nnc(Nc3ccc(C(=O)N(C)C)cc3)c3ccccc23)cc1 | u | u | 16µM* | -7% | -7%
O=C(Nc1ccccc1)C1Cc2ccccc2CN1C(=O)c1ccco1 (stereo not given) | -18 | 1% | -4% | 4% | 3%
CCOC(=O)N1CCC(N2Cc3cccc(C(=O)N4CCN(C5CCCCC5)CC4)c3C2=O)CC1 | -5 | 0% | 1% | -4% | 1%
CCOc1ccc(C2(C)CC(=O)N(C)C2=O)cc1 (stereo not given) | 9 | 17% | 5% | 5% | 5%

Assay outcomes: PubChem BioAssay, National Center for Advancing Translational Sciences (NCATS)
